Test results from PubChem BioAssay (EPA / NIEHS).
Records with an inconclusive call do not appear. Active and inactive are the calls of the source. The calls were made as follows: active = hit-call score of the fitted dose curve at least 0.9, where 1 is the maximum; inconclusive = response in the unintended direction; inactive = score below 0.9.

Each compound was assayed on Sodium/Iodide Symporter (NIS), SLC5A5 (gene 6528) (assay: CPHEA_Stoker_NIS_Inhibition_RAIU: CPHEA's Radioactive Iodide Uptake (RAIU) Assay for Sodium/Iodide Symporter (NIS) Inhibition, Stoker and Laws Labs (AID 2283841)).
Procedure: CPHEA_Stoker_NIS is a cell-based, single-readout assay that uses hNIS-HEK293T-EPA, a novel human kidney cell line expressing human NIS, with measurements taken at 2 hours after chemical dosing in a 96-well plate. This radioactive iodide uptake (RAIU) assay is used to identify inhibitors of NIS-mediated iodide uptake. A parallel cytoxicity assay (Cell Titer Glo, Promega) was also run in the same cell line.CPHEA_Stoker_NIS_Inhibition_RAIU is one of 2 assay components measured from the CPHEA_Stoker_NIS assay. It is designed to make measurements of radioactive substrate uptake to understand transporter function, as detected with 125-i signals by MicroBeta radioactivity plate reader technology.Data from the assay component CPHEA_Stoker_NIS_Inhibition_RAIU was analyzed at the endpoint, CPHEA_Stoker_NIS_Inhibition_RAIU, in the positive analysis fitting direction relative to DMSO as the negative control and baseline of activity. Measures of radioactive substrate uptake for loss-of-signal activity can be used to understand the effects on transporter function at the pathway level as they relate to the sodium-iodide symporter, gene SLC5A5. To generalize the intended target to other relatable targets, this assay endpoint is annotated to the transporter intended target family, where the subfamily is sodium-iodide symporter (NIS).
hNIS-HEK293T-EPA cells were seeded with a MultiFlo FX dispenser (BioTek, Winooski, VT) into ScintiPlate-96 microplates (Perkin Elmer, Waltham, MA) at a density of 4.0x10^4 cells per well in 200uL growth media and incubated for 40 hours before experimentation. On day of the assay, carrier-free 125I (Perkin-Elmer, Waltham, MA; specific activity: 17.4Ci/mg) was diluted with Hanks' balanced salt solution (Sigma, St. Louis, MO) supplemented with 10mM HEPES (uptake buffer; pH 7.4) at 5uCi/mL (288pg 125I/mL uptake buffer; 2.30nM). The assay was initiated by washing cells twice with 200uL uptake buffer using a 96-well Tecan HydroSpeed plate washer (Tecan, Mannedorf, Switzerland). Uptake buffer (59.7uL) was then added back to each well. Chemical samples (350nL at 200X) were administered using the HDR tool as previously described to achieve a 1X chemical/0.5% final DMSO concentration with subsequent addition of 10uL of 125I dilution (final [125I]: 329pM; 2.88pg/well) for a final reaction volume of 70uL/well. Cells were incubated at room temperature for 2 hours and then washed twice with 200uL ice cold uptake buffer. All uptake buffer was aspirated from wells, plates were sealed, and read on a MicroBeta2 plate reader (Perkin Elmer, Waltham, MA) using a detection protocol to measure CPM corresponding to intracellular 125I concentration. Each chemical concentration (0.001, 0.01, 0.1, 1.0, 10, and 100uM) was assayed in triplicate with three independent biological replicate plates (3 sequential cell passages). Additionally, a concentration response of NaClO4 (0.001, 0.01, 0.1, 1.0, 10, and 100uM) served as a positive control inhibition curve on each RAIU assay plate. DMSO control wells were assayed on each plate as a measure of maximum iodide uptake for normalization and determination of intra- and inter-assay variation. (Toxicol In Vitro, 2017, 40:66-78).
`COc1cccc(C(=O)NN(C(=O)c2cc(C)cc(C)c2)C(C)(C)C)c1C` was tested, and the AC50 was 15.8 µM (active). For `Nc1c(Cl)cc([N+](=O)[O-])cc1Cl`, the outcome was “inactive”. `CSc1nc(NC(C)C)nc(NC(C)C)n1` was tested, and the outcome was “inactive”. For `CCCCOC(=O)[C@@H](C)Oc1ccc(Oc2ccc(C#N)cc2F)cc1`, the outcome was “inactive”. For `CCOC(=O)COc1cc(-c2nn(C)c(OC(F)F)c2Cl)c(F)cc1Cl`, the outcome was “inactive”. For `CCOP(=S)(OCC)OC(Cl)C(Cl)(Cl)Cl` (stereo unspecified), the outcome was “inactive”. For `C[Si](Cn1cncn1)(c1ccc(F)cc1)c1ccc(F)cc1`, the outcome was “inactive”. `CSC1=N[C@@](C)(c2ccccc2)C(=O)N1Nc1ccccc1` was tested, and the outcome was “inactive”. `CC[C@H](C)[C@H]1O[C@]2(C=C[C@@H]1C)C[C@@H]1C[C@@H](C/C=C(\C)[C@@H](O[C@H]3C[C@H](OC)[C@@H](O[C@H]4C[C@H](OC)[C@@H](NC)[C@H](C)O4)[C@H](C)O3)[C@@H](C)/C=C/C=C3\CO[C@@H]4[C@H](O)C(C)=C[C@@H](C(=O)O1)[C@]34O)O2` was tested, and the AC50 was 13.3 µM (active). In the case of `CC(COc1ccc(Oc2ccccc2)cc1)Oc1ccccn1` (stereo unspecified), the outcome is reported as “inactive”. With `CC(C)=CC1C(C(=O)OCN2C(=O)C3=C(CCCC3)C2=O)C1(C)C` (stereo unspecified) the AC50 was 32.9 µM (active). `CCOP(=S)(OCC)Oc1ccc2c(C)c(Cl)c(=O)oc2c1` was tested, and the AC50 was 9.92 µM (active). For `CC1(C(=O)Nc2ccc(O)c(Cl)c2Cl)CCCCC1`, the outcome was “inactive”. For `O=[N+]([O-])c1cc(C(F)(F)F)c(Cl)c([N+](=O)[O-])c1Nc1ncc(C(F)(F)F)cc1Cl`, the AC50 was 6.41 µM (active). `C=C(C)[C@H]1Cc2c(ccc3c2O[C@@H]2COc4cc(OC)c(OC)cc4[C@@H]2C3=O)O1` was tested, and the AC50 was 0.0708 µM (active). With `Cc1cc(C2CC2)nc(Nc2ccccc2)n1` the AC50 was 44 µM (active). With `CCC(CC)Nc1c([N+](=O)[O-])cc(C)c(C)c1[N+](=O)[O-]` the outcome was “inactive”. With `FC(F)C(F)(F)OCC(Cn1cncn1)c1ccc(Cl)cc1Cl` (stereo unspecified) the outcome was “inactive”. In the case of `CCOP(=S)(OCC)Oc1ccc([N+](=O)[O-])cc1`, the outcome is reported as “inactive”. For `CCCOCC(=Nc1ccc(Cl)cc1C(F)(F)F)n1ccnc1`, the AC50 was 29 µM (active). With `CCOP(=S)(OCC)SCCSCC` the outcome was “inactive”. With `CC(C)N(C(=O)SCC(Cl)=C(Cl)Cl)C(C)C` the AC50 was 21.1 µM (active). `COP(=O)(OC)OC(Br)C(Cl)(Cl)Br` (stereo unspecified) was tested, and the outcome was “inactive”. With `C#CCC1=C(C)C(OC(=O)C2C(C=C(C)C)C2(C)C)CC1=O` (stereo unspecified) the AC50 was 47.5 µM (active). For `CCCCN(CC)c1c([N+](=O)[O-])cc(C(F)(F)F)cc1[N+](=O)[O-]`, the outcome was “inactive”. For `CCOP(=S)(Oc1cnc(C(C)(C)C)nc1)OC(C)C` (stereo unspecified), the outcome was “inactive”. In the case of `N#CSCSC#N`, the AC50 is reported as 18.3 µM (active). With `CON=C(C(=O)OC)c1ccccc1CON=C(C)c1cccc(C(F)(F)F)c1` the AC50 was 2.05 µM (active). In the case of `CCCCSP(=O)(SCCCC)SCCCC`, the outcome is reported as “inactive”. `CCCSP(=O)(OCC)Oc1ccc(Br)cc1Cl` (stereo unspecified) was tested, and the outcome was “inactive”. `CCC(=O)Nc1ccc(Cl)c(Cl)c1` was tested, and the outcome was “inactive”.
